Test results from paper PMC8384837, “Expanding the binding specificity for RNA recognition by a PUF domain”.
Residue numbers refer to the chain shown, from its start.

What was measured:
Experiment in all cases: yeast three-hybrid, YBZ-1, SC-Leu-His + 0.5 mM 3-AT, 4 days
Settings in all cases: tags: N-Gal4 AD-HA kept; label: inside an RPR1-promoter hybrid RNA with tandem MS2 sites; ssRNA
[1] = target: PUM1 PUF domain R8-CHK (Homo sapiens, UniProt Q14671 828-1176, N1122C;Y1123H;Q1126K)
Summary of the method: (§1)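 Matching RNA elements and Pumilio-1 PUF domain libraries, randomized at the three base-contacting residues of every repeat, were co-expressed from a centromeric plasmid in strain YBZ-1 (LexA–MS2 coat fusion, HIS3 reporter). The repeat regions were PCR-amplified and Illumina-sequenced from cells grown four days on SC-Leu (input) or SC-Leu-His + 0.5 mM 3-AT (selection). The interaction score is the log change in variant frequency from input to selection. It is computed in log2, with a pseudocount of 1 for absent variants.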

[2] = target: PUM1 PUF domain R5-WHG (Homo sapiens, UniProt Q14671 828-1176, C1007W;R1008H;Q1011G)
Summary of the method: as §1

[3] = target: PUM1 PUF domain R5-GRH (Homo sapiens, UniProt Q14671 828-1176, C1007G;Q1011H)
Summary of the method: as §1

[4] = target: PUM1 PUF domain R5-DIR (Homo sapiens, UniProt Q14671 828-1176, C1007D;R1008I;Q1011R)
Summary of the method: as §1

[5] = target: PUM1 PUF domain R3-GRA (Homo sapiens, UniProt Q14671 828-1176, C935G;Q939A)
Summary of the method: as §1

[6] = target: T1, PUM1 PUF domain R6-LWS (Homo sapiens, UniProt Q14671 828-1176, N1043L;Y1044W;Q1047S)
T1 sequence: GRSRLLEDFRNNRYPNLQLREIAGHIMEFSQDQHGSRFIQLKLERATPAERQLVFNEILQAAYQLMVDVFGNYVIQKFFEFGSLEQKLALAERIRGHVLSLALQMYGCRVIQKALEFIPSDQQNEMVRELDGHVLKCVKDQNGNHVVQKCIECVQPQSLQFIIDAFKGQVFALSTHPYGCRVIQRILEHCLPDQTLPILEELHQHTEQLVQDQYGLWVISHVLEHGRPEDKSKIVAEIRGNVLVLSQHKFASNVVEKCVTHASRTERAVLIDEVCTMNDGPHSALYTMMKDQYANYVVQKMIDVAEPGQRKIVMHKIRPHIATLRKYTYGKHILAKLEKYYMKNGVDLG
Summary of the method: as §1

[7] = target: PUM1 PUF domain R3-RCA (Homo sapiens, UniProt Q14671 828-1176, C935R;R936C;Q939A)
Summary of the method: as §1

[8] = target: PUM1 PUF domain R8-NYP (Homo sapiens, UniProt Q14671 828-1176, Q1126P)
Summary of the method: as §1

[9] = target: T2, PUM1 PUF domain R6-MFR (Homo sapiens, UniProt Q14671 828-1176, N1043M;Y1044F;Q1047R)
T2 sequence: T1 sequence with L216M, W217F, S220R
Summary of the method: as §1

[10] = target: T3, PUM1 PUF domain R6-NYL (Homo sapiens, UniProt Q14671 828-1176, Q1047L)
T3 sequence: T1 sequence with L216N, W217Y, S220L
Summary of the method: as §1

GGCUAGAACUAGUGGAUCCCCCGGCGCCCGGCGGCUCGAGCCCGGGUAAGCGUAAAUAGUCUGCAUGCCGCCGGGCGCCAUGCCUGCAGGUCGACUCUAGAAAACAUG
binding signal [1]: 3.49 log2 enrichment (interaction score)

GGCUAGAACUAGUGGAUCCCCCGGCGCCCGGCGGCUCGAGCCCGGGUAAGUGUCAAUAGUCUGCAUGCCGCCGGGCGCCAUGCCUGCAGGUCGACUCUAGAAAACAUG
binding signal [2]: 2.14 log2 enrichment (interaction score) | binding signal [3]: 2.47 log2 enrichment (interaction score) | binding signal [4]: 3.11 log2 enrichment (interaction score)

GGCUAGAACUAGUGGAUCCCCCGGCGCCCGGCGGCUCGAGCCCGGGUAAGUGUGAAUAGUCUGCAUGCCGCCGGGCGCCAUGCCUGCAGGUCGACUCUAGAAAACAUG
binding signal [2]: 2.58 log2 enrichment (interaction score)

GGCUAGAACUAGUGGAUCCCCCGGCGCCCGGCGGCUCGAGCCCGGGUAAGUGUAAGUAGUCUGCAUGCCGCCGGGCGCCAUGCCUGCAGGUCGACUCUAGAAAACAUG
binding signal [5]: 1.12 log2 enrichment (interaction score)

GGCUAGAACUAGUGGAUCCCCCGGCGCCCGGCGGCUCGAGCCCGGGUAAGUGUUAAUAGUCUGCAUGCCGCCGGGCGCCAUGCCUGCAGGUCGACUCUAGAAAACAUG
binding signal [2]: 4.56 log2 enrichment (interaction score) | binding signal [3]: 4.85 log2 enrichment (interaction score)

GGCUAGAACUAGUGGAUCCCCCGGCGCCCGGCGGCUCGAGCCCGGGUAAGUGAAAAUAGUCUGCAUGCCGCCGGGCGCCAUGCCUGCAGGUCGACUCUAGAAAACAUG
binding signal [6]: 4.85 log2 enrichment (interaction score)

GGCUAGAACUAGUGGAUCCCCCGGCGCCCGGCGGCUCGAGCCCGGGUAAGUGUAAUUAGUCUGCAUGCCGCCGGGCGCCAUGCCUGCAGGUCGACUCUAGAAAACAUG
binding signal [5]: 0.97 log2 enrichment (interaction score) | binding signal [7]: 3.42 log2 enrichment (interaction score)

GGCUAGAACUAGUGGAUCCCCCGGCGCCCGGCGGCUCGAGCCCGGGUAAGUGUAAAUAGUCUGCAUGCCGCCGGGCGCCAUGCCUGCAGGUCGACUCUAGAAAACAUG
binding signal [5]: 2.35 log2 enrichment (interaction score) | binding signal [8]: 3.16 log2 enrichment (interaction score) | binding signal [3]: 3.97 log2 enrichment (interaction score) | binding signal [9]: 6.1 log2 enrichment (interaction score) | binding signal [10]: 5.52 log2 enrichment (interaction score) | binding signal [6]: 6 log2 enrichment (interaction score)
